# Laboratory results as given in PubChem BioAssay (NCI).
# This is part of a sample that, as a whole, favours compounds with a hit. Of some 83,000 tested, about 20% had one in any assay.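 Compound tested at a single concentration for 48 hours in 96-well plates; a percent growth value below 10 was scored as active.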 A number with no mark means an inactive call. Calls of active or inactive are those of the source.
# Test system: HL-60(TB) leukemia
# Assay: NCI-60 one-dose screen, 48 h (100 = growth as untreated, 0 = no growth, -100 = all killed)
# Details: 10 µM unless noted
row,Compound,growth
1,CC1C(C)N(C(=O)CCl)c2ccccc2N1C(=O)CCl (stereo unspecified),-56.9% (active)
2,COc1ccc(/C=C/C(=O)c2ccc(-n3cc(CN4CCN(c5cc6c(cc5F)c(=O)c(C(=O)O)cn6C5CC5)CC4)nn3)cc2)cc1,85.9%
3,O=C(NCCN1CCCC1)n1cc(-c2ccncc2)c(-c2cc(O)cc(Cl)c2)n1,95%
4,COc1cc(C2C3=C(COC3=O)Nc3cc4c(cc32)CCC4)cc2c1OCO2 (stereo unspecified),10.4%
5,COCCN(C(=O)Cc1cccs1)C(C(=O)NCc1ccc(OC)cc1)c1ccc(C(C)C)cc1 (stereo unspecified),105%
6,NS(=O)(=O)c1ccc(NC(=O)/C(=C\c2ccc(Cl)cc2Cl)NC(=O)c2ccccc2)cc1,84.8%
7,O=C1Nc2cc(-c3ccc(NS(=O)(=O)c4ccccc4)cc3)ccc2/C1=C/c1ccc[nH]1,95.7%
8,COC12C=C/C(=C(/C(=O)OCc3csc(SC)n3)C(=O)CCCCCCCCC3(OC)C=C/C(=C(/C(=O)OCc4cnc(SC)s4)C(=O)CCCCCCCC1)O3)O2 (stereo unspecified),6.46% (active)
9,CC1=NN(c2ccc(Cl)cc2)CC1(C)N=O (stereo unspecified),38.5%
10,Nc1c(Cl)cc([N+](=O)[O-])cc1Br,101%
11,OCCNCCNC(Cc1ccc(Cl)cc1)c1ccccc1 (stereo unspecified),76.4%
12,Nc1c(C(=O)Nc2cccc(Cl)c2)sc2nc3c(cc12)C(O)CCC3 (stereo unspecified),2.96% (active)
13,CNc1ccc(CSc2ccc(Cl)cc2)cc1,5.59% (active)
14,C=C1C(=O)O[C@H]2[C@H]1CC/C(COC(=O)NCCc1c[nH]c3ccc(OC)cc13)=C\CC[C@@]1(C)O[C@@H]21,-42.8% (active)
15,S=C(NCCNC(=S)[S][Sn]([c]1ccccc1)([c]1ccccc1)[c]1ccccc1)[S][Sn]([c]1ccccc1)([c]1ccccc1)[c]1ccccc1,-31% (active)
16,O=C1Nc2ccc(Br)cc2C1=O,99.6%
17,O=c1oc2ccc(I)cc2c(=O)n1-c1ccc(F)cc1F,-4.05% (active)
18,CCN(CC)c1ccc(C2=NN(C(C)=O)C(c3cc(OC)c(OC)c(OC)c3)C2)cc1 (stereo unspecified),-42% (active)
19,COc1ccc(Cc2cnc(NC(=O)c3sc4ccccc4c3Cl)s2)cc1,-50.3% (active)
20,Cc1cccc(NC(=O)c2sc3nc4c(cc3c2N)CCC4)c1C,8.43% (active)
21,CCCCCCCCCCCCCCC(C(=O)OCC)C(=O)OCC,104%
22,O=[N+]([O-])c1ccc2c(c1)S(=O)c1cc([N+](=O)[O-])ccc1N2,109%
23,CN(C)c1ccc(/C=C\c2cccc[n+]2C)cc1,27.2%
24,N#Cc1ccc(-c2csc(Nc3ccc4nc5n(c(=O)c4c3)CCC5)n2)cc1,103%
25,COc1c(-c2c3sc(=O)[nH]c3nc3c2c(=O)[nH]n3C(C)C)cc2c(c1OC)OCO2,93.8%
26,CN(C)CCCn1c2nc(=O)[nH]c(=O)c-2nc2cc(Cl)c(Cl)cc21,76%
